# Experimental data from PubChem BioAssay (Tox21).
# Results filed as inconclusive are left out. Where a call stands in place of a potency, no number is given. The source made the active and inactive calls. Calls come from the whole dose curve.
# Test: qHTS assay for small molecule agonists of the antioxidant response element (ARE) signaling pathway - cell viability counter screen (AID 743203); note: nearly all actives have a fitted effect of over 55% in size
# Details: ARE-bla HepG2 viability, CellTiter-Glo luminescence, 16 h; series mostly up to 73.3 µM
# Description: National Center for Advancing Translational Sciences [NCATS]
# NIH Chemical Genomics Center [NCGC]
# U.S. Environmental Protection Agency [EPA]
# National Institutes of Environmental Health Sciences [NIEHS]
# National Toxicology Program [NTP]
# U.S. Food and Drug Administration [FDA]
# Oxidative stress has been implicated in the pathogenesis of a variety of diseases ranging from cancer to neurodegeneration. The antioxidant response element (ARE) signaling pathway plays an important role in the amelioration of oxidative stress. The CellSensor ARE-bla HepG2 cell line (Invitrogen) can be used for analyzing the Nrf2/antioxidant response signaling pathway. Nrf2 (NF-E2-related factor 2) and Nrf1 are transcription factors that bind to AREs and activate these genes. The CellSensor ARE-bla Hep G2 cell line contains a beta-lactamase reporter gene under control of the Antioxidant Response Element (ARE) stably integrated into HepG2 cells. The activation of the report gene under culture conditions can be detected by fluorescence intensity. This cell line has been used to screen the Tox21 10K compound library to identify agonists that induce oxidative stress. The cytotoxicity of the Tox21 compound library against the ARE-bla cell line was tested in parallel by measuring the cell viability using CellTiter-Glo assay (Promega, Madison, WI) in the same wells.
# Tox21 Assay Protocol Summary:
# ARE-bla HepG2 cells were dispensed at 2,000 cells/5 ul/well in 1536-well white wall/solid bottom plates using a Multidrop Combi (ThermoFisher Scientific, Waltham, MA) dispenser. After the assay plates were incubated at 37C/5% CO2 for 5 hrs, 23 nL of compounds dissolved in DMSO, positive controls or DMSO only was transferred to the assay plate by a pintool work station (Kalypsys, San Diego, CA). The plates were incubated at 37C/5% CO2 for 16 hrs, followed by addition of 4 ul/well of CellTiter-Glo reagent into the assay plates using a Flying Reagent Dispenser (Aurora Discovery, San Diego, CA). After 30 min incubation at room temperature, the luminescence intensity in the assay plates was measured using a ViewLux (PerkinElmer, Shelton, CT) plate reader.
# Potency is the fitted concentration of half-maximal effect.
Structure (SMILES),Potency,"viability change, negative = cytotoxic"
CCN(CC)c1ccc2c(-c3ccccc3C(=O)O)c3ccc(=[N+](CC)CC)cc-3oc2c1,inactive,
CCO[Si](CCCCl)(OCC)OCC,inactive,
CC(COCCO)OCCO (stereo not given),inactive,
CCCCCCCCO[C@@H]1O[C@H](CO)[C@@H](O)[C@H](O)[C@H]1O,inactive,
COc1cc2nc(N(C)CCCNC(=O)C3CCCO3)nc(N)c2cc1OC (stereo not given),inactive,
Nc1ncn([C@H]2C[C@H](O)[C@@H](CO)O2)c(=O)n1,inactive,
CN(C)CCN(Cc1ccsc1)c1ccccn1,inactive,
C=C(C)C(=O)OCC,inactive,
Nc1ccc([N+](=O)[O-])c(C(F)(F)F)c1,inactive,
O=C(Nc1ccc(S(=O)(=O)N2CCOCC2)cc1)c1cc(Cl)ccc1NS(=O)(=O)c1ccc(Cl)s1,13.3 µM (active),
Nc1cc(C(=O)O)c(O)c(S(=O)(=O)O)c1,inactive,
NC(N)=NCCC[C@H](N)C(=O)O,,9.06% [at 8.36 µM] (inactive)
O=C(O)c1ccco1,inactive,
CCCCO,inactive,
Cc1oc(-c2ccccc2)nc1CCOc1cccc2c1ccn2CCC(=O)O,inactive,
CN(C)CCN(Cc1ccc(Cl)cc1)c1ccccn1,inactive,
CN1CCN(C(c2ccccc2)c2ccccc2)CC1,inactive,
CC(=O)NO,inactive,
CN1Cc2cc(C(=O)N3CCC(C4CCNCC4)CC3)ccc2NC(CC(=O)O)C1=O (stereo not given),inactive,
Cc1[nH]c(C)c(Cl)c(=O)c1Cl,inactive,

Structure (SMILES),Potency,"viability change, negative = cytotoxic"
CCCCNc1ccc(C(=O)OCCOCCOCCOCCOCCOCCOCCOCCOCCOC)cc1,inactive,
CNCCCN1c2ccccc2CCc2ccccc21,29.8 µM (active),
CN(C)c1ccc(CCO)cc1,inactive,
Cc1ccccc1S(=O)(=O)O,inactive,
S=C([S-])NCCNC(=S)[S-].[Mn+2],inactive,
NCc1ccccc1Sc1ccccc1CO,inactive,
O=C(O)C1(C(=O)O)CCC1.[NH2-].[NH2-].[Pt+2],inactive,
CCCC(=O)Nc1ccc(O)c(C(C)=O)c1,inactive,
CCN(CC)CCNC(=O)c1cc(Br)c(N)cc1OC,inactive,
CC(CSC(=O)c1ccccc1)C(=O)N1C[C@@H](Sc2ccccc2)C[C@H]1C(=O)O (stereo not given in full),inactive,
OCCN1CCN(CCCN2c3ccccc3C=Cc3ccccc32)CC1,inactive,
O=C(O)CNCC(=O)O,,1.43% [at 8.36 µM] (inactive)
Cc1cccc(C)c1NC(=O)CN(CC(=O)O)CC(=O)O,inactive,
Cc1cccc(C)c1OCC(=O)N[C@@H](Cc1ccccc1)[C@@H](O)C[C@H](Cc1ccccc1)NC(=O)[C@H](C(C)C)N1CCCNC1=O,inactive,
CCCCCCc1ccc(-c2ccc(C#N)cc2)cc1,inactive,
O=C(O)C(S)C(S)C(=O)O (stereo not given),inactive,
O=C(NCCO[N+](=O)[O-])c1cccnc1,inactive,
CNC(=O)CN(CCN(CCN(CC(=O)[O-])CC(=O)NC)CC(=O)[O-])CC(=O)[O-].O.[Gd+3],inactive,
CCNc1cc(O)ccc1C,inactive,
CCCCCCCCCc1ccc(OCCOCCO)cc1,inactive,
